Rows were chosen to be rich in hits. Some 2.9% of all compounds tested hit in one or more screens of this group.
LYPLA2 inh = LYPLA2 inhibitors, primary screen, counter-screen for PME1 inhibitor project, biochemical, fluorescence polarization, FP-Rh probe ABPP; recombinant LYPLA2; inhibition, % at 5.9 µM; 320,000 tested, 0.38% active;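 active = inhibition above the screen-wide mean plus 3 SD, limit set per campaign, cut at about 26% in these data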;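 note: 0% = LYPLA2 with DMSO and 100% = wells lacking LYPLA2 enzyme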
LYPLA1 inh = LYPLA1 inhibitors, primary screen, counter-screen for PME1 inhibitor project, biochemical, fluorescence polarization, FP-Rh probe ABPP | Acyl-protein thioesterase 1 (Homo sapiens), O75608 | recombinant LYPLA1 | inhibition, % at 5.9 µM | 320,000 tested, 0.16% active;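 active = inhibition above the mean of all tested compounds plus 3 SD, set per campaign, cut at about 14% in these data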;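 note: inhibitors block serine hydrolase probe labeling of LYPLA1 so polarization falls; 0% = enzyme with DMSO and 100% = wells lacking LYPLA1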
Target sequence (O75608 whole entry, looked up): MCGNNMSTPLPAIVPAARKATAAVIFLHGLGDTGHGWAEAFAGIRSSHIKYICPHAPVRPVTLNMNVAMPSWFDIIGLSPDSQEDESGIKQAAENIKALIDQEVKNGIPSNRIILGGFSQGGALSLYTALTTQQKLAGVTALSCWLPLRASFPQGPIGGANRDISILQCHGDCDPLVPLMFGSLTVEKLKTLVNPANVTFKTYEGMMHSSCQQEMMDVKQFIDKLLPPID
pPAFAH FP inh = pPAFAH enzyme inhibitors, primary screen, biochemical, fluorescence polarization, human. Platelet-activating factor acetylhydrolase (Homo sapiens), Q13093. recombinant pPAFAH, FP-rhodamine probe fluorescence polarization. inhibition, % at 3.39 µM. 330,000 tested, 1.5% active. AID 463082, 2010;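 active = inhibition above the mean inhibition across the screen plus 3 SD, cut at about 25% in these data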;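 note: inhibitors block binding of the rhodamine activity-based probe so polarization drops; 0% = enzyme with DMSO and 100% = wells lacking pPAFAH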
PAFAH1B3 inh = PAFAH1B3 enzyme inhibitors, primary screen, biochemical, fluorescence polarization, human. AID 492972, 2010. inhibition, % at 3.39 µM. recombinant PAFAH1B3, FP-rhodamine probe. 340,000 tested, 0.28% active. Platelet-activating factor acetylhydrolase IB subunit alpha1 (Homo sapiens), Q15102;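 active = inhibition above the screen-wide average of all tested compounds plus 3 SD, cut at about 25% in these data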;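 note: 0% = enzyme with DMSO only and 100% = wells lacking PAFAH1B3 protein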
Target sequence (Q15102 whole entry, looked up): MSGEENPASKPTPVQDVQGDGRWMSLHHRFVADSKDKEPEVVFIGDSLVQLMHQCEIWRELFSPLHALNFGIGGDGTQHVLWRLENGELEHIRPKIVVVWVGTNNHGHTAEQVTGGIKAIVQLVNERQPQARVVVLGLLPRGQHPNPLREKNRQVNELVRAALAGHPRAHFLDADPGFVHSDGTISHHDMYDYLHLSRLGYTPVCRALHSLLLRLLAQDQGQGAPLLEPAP
PAFAH1B2 FP inh = PAFAH1B2 enzyme inhibitors, primary screen, biochemical, fluorescence polarization, human; recombinant PAFAH1B2, FP-rhodamine activity probe; inhibition, % at 3.39 µM; 340,000 tested, 1.2% active;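 active = inhibition above the mean of all tested compounds plus 3 SD, cut at about 24% in these data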;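 note: 0% = enzyme with DMSO and 100% = wells lacking PAFAH1B2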
Target sequence (P68402 whole entry, looked up): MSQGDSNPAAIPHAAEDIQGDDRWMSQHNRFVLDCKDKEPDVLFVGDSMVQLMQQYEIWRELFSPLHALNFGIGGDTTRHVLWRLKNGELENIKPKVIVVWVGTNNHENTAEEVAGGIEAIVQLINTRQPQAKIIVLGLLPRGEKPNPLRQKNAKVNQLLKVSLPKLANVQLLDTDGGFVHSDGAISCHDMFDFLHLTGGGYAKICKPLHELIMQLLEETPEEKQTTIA
PAFAH2 inh = PAFAH2 enzyme inhibitors, primary screen, biochemical, fluorescence polarization, human | 340,000 tested, 0.99% active | recombinant PAFAH2, FP-rhodamine activity probe | inhibition, % at 3.39 µM | Platelet-activating factor acetylhydrolase 2, cytoplasmic (Homo sapiens), Q99487;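 active = inhibition above the mean over all tested compounds plus 3 SD, cut at about 30% in these data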;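 note: inhibitors block probe labeling of enzyme so polarization drops; 0% = enzyme with DMSO and 100% = wells lacking PAFAH2 protein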
* = called active by the depositor; . = not tested or not shown.

SMILES	LYPLA2 inh	LYPLA1 inh	pPAFAH FP inh	PAFAH1B3 inh	PAFAH1B2 FP inh	PAFAH2 inh
COc1ccc([N+](=O)[O-])cc1NC(=S)NC(C)=O	4.5	0.2	3.1	8.5	4.0	7.3
CCOc1ncccc1C(=O)OCC(=O)Nc1c(C)cccc1C	1.7	2.2	12.8	0.4	1.7	18.5
CCOC(=O)CC(=O)CSc1nc(N)c(C#N)c(-c2ccc(F)cc2)c1C#N	1.5	-5.1	27.6*	-6.2	3.6	3.5
O=c1c2cc(-c3ccccc3)sc2ncn1/N=C/c1ccco1	6.6	-2.3	25.9*	-1.9	3.8	7.5
O=C(N1CCOCC1)N(CCN1CCOCC1)Cc1cccc(Cl)c1	-6.4	-3.0	-7.8	8.6	-3.8	-4.8
O=C(O)CC(=O)Nc1ccc(Oc2ccc(C(F)(F)F)cn2)c(Cl)c1	-3.0	-0.9	4.4	6.6	5.6	-0.8
CCOc1ccc(S(=O)(=O)Nc2cc(SCC(=O)O)c(O)c3ccccc23)cc1	.	.	.	23.4	16.0	21.1
O=C(NCCC1=CCCCC1)c1c(O)nc2sccn2c1=O	-2.0	1.5	2.8	-0.9	1.9	5.0
CCc1ccc(CN(C)Cc2nc(Cc3cccc(C(F)(F)F)c3)no2)nc1	18.3	-1.5	17.0	13.3	5.4	5.5
COc1cc(OC)c(C(=O)CCCN2CCCC2)c(OC)c1	1.4	-1.9	-4.1	14.8	-1.3	-7.3
Cc1cc(C)cc(OCCCCCNCCO)c1	1.4	-0.4	-5.4	-6.5	2.8	3.5
COCCn1c(C)cc(/C=N/NC(=O)c2cc3ccccc3cc2O)c1C	3.5	-13.1	23.4	13.9	8.2	-0.4
CCN(CC)S(=O)(=O)c1ccc(C(=O)NNC(=O)C2CCN(S(=O)(=O)c3ccc(Cl)cc3)CC2)cc1	2.0	1.2	1.1	6.0	35.9*	8.0
CC(=O)c1c2c3c(c(Br)ccc3n(C)c1=O)C(=O)c1ccccc1-2	3.2	2.6	28.9*	13.5	3.4	-4.2
COc1ccc(N2CCN(CCCNC(=O)Cn3c(=O)c4cccn4c4cccnc43)CC2)cc1	0.3	-1.1	1.8	1.6	-0.3	5.6
Cc1cc(Cl)ccc1OCC(=O)Nc1ccccc1NS(=O)(=O)c1cccs1	1.8	-0.7	33.1*	11.3	23.7	-2.5
O=C(COC(=O)C1CCC1)NCc1ccccc1Cl	6.5	1.6	0.9	9.0	1.6	17.4
Cc1ccc(Cn2ncc(Cl)c(Cl)c2=O)cc1	4.6	3.2	6.6	-42.2	3.0	0.3
CCC(CC)N=C1NS(=O)(=O)c2cc([N+](=O)[O-])ccc21	8.2	4.6	-0.1	-5.5	-3.0	-4.1
Cc1ccc(S(=O)(=O)Cc2ccc(C(=O)NCCCN3CCN(C)CC3)o2)cc1	1.8	4.4	-0.3	2.7	7.3	-8.3
CN(CCCC1CCCC1)C(=O)c1cc(COc2c(F)cccc2F)on1	13.1	3.5	10.5	-0.9	-0.1	1.0
COc1ccc2nc(Nc3sc4c(c3C(N)=O)CCCC4)sc2c1	-4.5	-6.5	25.7*	19.1	9.7	-0.4
COc1ccc(S(=O)(=O)NCCC(=O)NC2CCCCC2C)cc1[N+](=O)[O-] (stereo unspecified)	.	.	3.1	8.4	11.1	0.0
O=C(O)CN1C(=O)/C(=C\c2cccc(OCc3ccc(F)cc3)c2)SC1=S	.	.	.	15.1	28.4*	4.7
CCCNC(=O)c1ccc2c(=O)c(O)c(-c3cccc(Br)c3)[nH]c2c1	-5.3	-10.8	28.3*	16.7	18.7	-20.5
SMILES	LYPLA2 inh	LYPLA1 inh	pPAFAH FP inh	PAFAH1B3 inh	PAFAH1B2 FP inh	PAFAH2 inh
O=C(NCC1CCCO1)c1cnc(Cl)c(Cl)c1 (stereo unspecified)	-2.1	3.3	1.8	6.5	2.6	-5.8
Cc1cc(=O)oc2c3c(cc(OCC(=O)N[C@@H](CC(C)C)C(=O)O)c12)OC(C)(C)CC3	1.6	1.8	0.5	3.7	35.4*	12.5
Cc1ccc(NS(=O)(=O)c2cc(NC(=O)C(C)Oc3ccccc3)ccc2C)c(C)c1 (stereo unspecified)	-24.8	-8.5	-1.1	3.7	3.0	-8.1
O=C(CN1c2ccccc2Sc2ccccc21)NNC(=S)Nc1ccc(Cl)cc1Cl	7.0	1.3	34.5*	-2.9	-2.1	3.7
CC(C)C(CCNCc1ccccn1)c1ccc(Cl)cc1 (stereo unspecified)	4.6	1.9	4.3	34.6*	45.0*	45.2*
CC1=NOC(=O)/C1=C/c1ccc(-c2ccc(Cl)cc2)o1	10.7	3.5	11.7	11.3	9.6	32.3*
CC1CCN(S(=O)(=O)c2cccc(C(=O)NCc3cccs3)c2)CC1	-6.4	-1.2	-2.3	0.5	27.4*	4.6
Cn1cccc1CC(=O)NNC(=O)Nc1ccccc1F	-3.2	0.3	4.1	11.5	2.3	8.8
COc1ccc(-c2coc3c(C)c4oc(=O)c(CCC(=O)O)c(C)c4cc23)cc1	-9.2	-9.3	25.0*	4.7	3.7	7.0
Cc1ccc(NC(=O)CN(C)S(=O)(=O)c2cccc3nsnc23)cc1	-4.1	5.9	2.1	7.1	7.7	-3.4
CN1CCN(Cc2nc(-c3cccs3)no2)CC1c1ccccc1 (stereo unspecified)	1.5	-3.5	1.8	6.1	-6.0	-2.5
Cc1csc(CNc2ncnc3ccc(-c4ccccc4Cl)cc23)c1	.	.	28.7*	-0.1	-6.3	-11.8
